Source: PubChem BioAssay (Tox21)
Values joined by “and” are separate entries in the source; they are usually repeats but may differ in a detail not shown here. Equal values may be shown once. Results filed as inconclusive are left out. A call without a number means that no potency is given here. Some structures have more than one record in an assay (separate samples or runs), and their calls can disagree. Active and inactive are the calls of the source. Unless noted, calls come from the whole dose curve; as a rule, active = well fitted curve in the direction sought with a large enough effect in the repeat runs; inconclusive = weak or mixed curves; inactive = no such curve, though single readings can be large; an effect the other way counts as inactive or inconclusive.

Assays:
[1] = qHTS assay to test for compound auto fluorescence at 535 nm (green) in HEK293 cells (AID 720680)
[2] = qHTS assay to test for compound auto fluorescence at 535 nm (green) in HEK293 cell free culture (AID 720682)
How it was run: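 Using fluorescein as calibrant, autofluorescence was quantified at 485/535 nm in cell-free DMEM containing 10% FBS after pintool addition of compound or vehicle.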

[3] = qHTS assay to test for compound auto fluorescence at 590 nm (red) in HepG2 cell free culture (AID 720684)
How it was run: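 Rose Bengal sodium served as the reference for red signal. Test compounds were dispensed into serum-containing MEM (10% FBS) without cells, and plates were read at 540/590 nm.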

[4] = qHTS assay to test for compound auto fluorescence at 460 nm (blue) in HepG2 cell free culture (AID 720685)
How it was run: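 Cell-free plates of MEM plus 10% FBS received 23 nL compound or DMSO vehicle; blue-channel (405/460 nm) intensity scored against triamterene as reference fluorophore.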

[5] = qHTS assay to test for compound auto fluorescence at 535 nm (green) in HepG2 cell free culture (AID 720686)
[6] = qHTS assay to test for compound auto fluorescence at 460 nm (blue) in HepG2 cells (AID 720687)
How it was run: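 HepG2 cells in MEM with 10% FBS, attached overnight at 37 C, were exposed to compound or DMSO for 1 hr at 37 C, 5% CO2. Blue fluorescence was read at 405/460 nm, with triamterene as reference fluorophore.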

[7] = biological target: Glucocorticoid receptor (Homo sapiens) (UniProt P04150); assay: qHTS assay to identify small molecule agonists of the glucocorticoid receptor (GR) signaling pathway (AID 720691; active = well fitted activation curve with a large enough effect in the signal ratio in the repeat runs, not every such curve was filed as active; the % refers to the signal ratio)
How it was run: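 Steps: seed GR-bla HeLa cells, incubate 4 h at 37 C/5% CO2; pin-transfer DMSO-dissolved compounds; incubate 18 h at 37 C; add LiveBLAzer B/G FRET substrate; after 2 h at room temperature, measure fluorescence.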

[8] = qHTS assay to identify small molecule antagonists of the glucocorticoid receptor (GR) signaling pathway - cell viability counter screen (AID 720693); note: nearly all actives have a fitted effect of over 55% in size; note: potency is the fitted concentration of half-maximal effect
[9] = qHTS assay for identifying genotoxic compounds that show differential cytotoxicity against isogenic chicken DT40 cell lines with known DNA damage response pathways - wild type cell line (AID 743012); note: nearly all actives have a fitted effect of over 60% in size; note: potency is the fitted concentration of half-maximal effect
How it was run: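 Cytotoxicity in repair-proficient parental chicken DT40 cells serves as the comparator for Rad54/Ku70- and Rev3-deficient lines. Cells were exposed to compounds for 40 h at 37 C/5% CO2, and ATP-based luminescence (CellTiter-Glo) measured viability.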

[10] = qHTS assay for identifying genotoxic compounds that show differential cytotoxicity against isogenic chicken DT40 cell lines with known DNA damage response pathways - Rev3 mutant cell line (AID 743014); note: nearly all actives have a fitted effect of over 55% in size; note: potency is the fitted concentration of half-maximal effect
[11] = qHTS assay for identifying genotoxic compounds that show differential cytotoxicity against isogenic chicken DT40 cell lines with known DNA damage response pathways - Rad54/Ku70 mutant cell line (AID 743015); note: nearly all actives have a fitted effect of over 60% in size; note: potency is the fitted concentration of half-maximal effect
[12] = qHTS assay to identify small molecule antagonists of the androgen receptor (AR) signaling pathway - cell viability counter screen (AID 743033; note: nearly all actives have a fitted effect of over 45% in size; note: potency is the fitted concentration of half-maximal effect)
[13] = biological target: Androgen receptor (Homo sapiens) (UniProt P10275); assay: qHTS assay to identify small molecule antagonists of the androgen receptor (AR) signaling pathway (AID 743035; active = well fitted inhibition curve with a large enough effect in the signal ratio in the repeat runs, not every such curve was filed as active; the % refers to the signal ratio; note: potency is the fitted concentration of half-maximal effect)
How it was run: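 Steps: seed AR-UAS-bla GripTite HEK293 cells, incubate 4 h at 37C; pin in test compound, then add agonist R1881; incubate 16 h at 37C; add LiveBLAzer B/G FRET substrate, 2 h at room temperature; read fluorescence.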

[14] = biological target: Androgen receptor (Homo sapiens) (UniProt P10275); assay: qHTS assay to identify small molecule agonists of the androgen receptor (AR) signaling pathway (AID 743036; active = well fitted activation curve with a large enough effect in the signal ratio in the repeat runs, with a control signal flat, not every such curve was filed as active; the % refers to the signal ratio)
How it was run: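 In this Tox21 qHTS, 2,000 HEK293 AR-bla cells per well were incubated with compounds for 16 h at 37C and 5% CO2. Fluorescence intensity was recorded 2 h after adding LiveBLAzer B/G FRET substrate at room temperature.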

[15] = biological target: Androgen receptor (Homo sapiens) (UniProt P10275); assay: qHTS assay to identify small molecule agonists of the androgen receptor (AR) signaling pathway using the MDA cell line (AID 743040; note: nearly all actives have a fitted effect of over 20% in size); details: MDA-kb2 AR-luc cells, MMTV luciferase, 16 h, stronger effect = higher value
How it was run: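 Luciferase read-out, ONE-Glo, 30 min RT. Cells: MDA-kb2 AR-luc, MMTV promoter with AR and GR response elements. Compound exposure 16 h, 37C, 0% CO2, after 5 h pre-incubation. qHTS agonist mode.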

[16] = qHTS assay to identify small molecule antagonists of the androgen receptor (AR) signaling pathway using the MDA cell line - cell viability counter screen (AID 743041; note: nearly all actives have a fitted effect of over 45% in size; note: potency is the fitted concentration of half-maximal effect)
How it was run: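 Cytotoxicity counter screen: MDA-kb2 AR-luc cells, compound + R1881, 16 h, 37C, 0% CO2; CellTiter-Fluor added at 15.5 h, fluorescence read after 30 min.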

[17] = biological target: Androgen receptor (Homo sapiens) (UniProt P10275); assay: qHTS assay to identify small molecule antagonists of the androgen receptor (AR) signaling pathway using the MDA cell line (AID 743042; note: nearly all actives have a fitted effect of over 55% in size; note: potency is the fitted concentration of half-maximal effect)
How it was run: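 MDA-kb2 breast carcinoma cells carrying MMTV-luciferase (AR/GR responsive) were co-treated with compounds and the agonist R1881 for 16 h at 37C. Inhibition read as ONE-Glo luminescence; CellTiter-Fluor fluorescence measured in parallel for cytotoxicity.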

[18] = biological target: Glucocorticoid receptor (Homo sapiens) (UniProt P04150); assay: qHTS assay to identify small molecule antagonists of the glucocorticoid receptor (GR) signaling pathway (AID 720692; active = well fitted inhibition curve with a large enough effect in the signal ratio in the repeat runs, not every such curve was filed as active; the % refers to the signal ratio)
How it was run: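 Antagonism was scored as loss of dexamethasone-driven (5 nM final) reporter signal in HeLa cells bearing a glucocorticoid response element–beta-lactamase construct, after 18 h compound exposure at 37 C and 2 h FRET substrate loading.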

[19] = qHTS assay to test for compound auto fluorescence at 590 nm (red) in HEK293 cell free culture (AID 720683)
How it was run: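 Cell-free wells of DMEM with 10% FBS received compound, and intrinsic fluorescence was read at excitation/emission 540/590 nm. Values expressed as equivalence to Rose Bengal sodium.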

Androgen receptor (Homo sapiens), sequence (P10275 whole entry, looked up): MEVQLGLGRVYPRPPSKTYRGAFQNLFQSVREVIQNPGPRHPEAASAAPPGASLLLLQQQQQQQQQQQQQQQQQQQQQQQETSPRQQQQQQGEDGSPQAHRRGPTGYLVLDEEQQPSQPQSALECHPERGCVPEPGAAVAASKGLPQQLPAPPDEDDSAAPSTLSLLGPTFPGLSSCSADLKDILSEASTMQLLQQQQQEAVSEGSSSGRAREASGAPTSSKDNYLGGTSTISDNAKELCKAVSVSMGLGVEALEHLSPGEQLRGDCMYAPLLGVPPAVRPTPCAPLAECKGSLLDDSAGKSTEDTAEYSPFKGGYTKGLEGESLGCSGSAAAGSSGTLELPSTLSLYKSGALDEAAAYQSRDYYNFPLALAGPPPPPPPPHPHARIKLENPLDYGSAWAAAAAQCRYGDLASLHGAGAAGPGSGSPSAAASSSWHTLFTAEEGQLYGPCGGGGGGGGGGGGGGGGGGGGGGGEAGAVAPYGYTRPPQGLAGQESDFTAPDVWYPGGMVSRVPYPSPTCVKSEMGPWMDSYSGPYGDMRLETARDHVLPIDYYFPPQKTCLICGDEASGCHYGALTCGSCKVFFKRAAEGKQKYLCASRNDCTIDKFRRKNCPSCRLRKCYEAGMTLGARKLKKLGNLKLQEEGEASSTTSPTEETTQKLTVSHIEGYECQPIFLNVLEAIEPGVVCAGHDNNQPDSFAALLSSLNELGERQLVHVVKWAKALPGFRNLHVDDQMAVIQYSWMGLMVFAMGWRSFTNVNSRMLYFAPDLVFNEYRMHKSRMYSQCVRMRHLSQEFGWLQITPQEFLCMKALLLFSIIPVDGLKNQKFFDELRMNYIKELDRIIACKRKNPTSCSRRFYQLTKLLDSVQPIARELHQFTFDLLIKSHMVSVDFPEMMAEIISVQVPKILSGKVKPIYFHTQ
Glucocorticoid receptor (Homo sapiens), sequence (P04150 whole entry, looked up): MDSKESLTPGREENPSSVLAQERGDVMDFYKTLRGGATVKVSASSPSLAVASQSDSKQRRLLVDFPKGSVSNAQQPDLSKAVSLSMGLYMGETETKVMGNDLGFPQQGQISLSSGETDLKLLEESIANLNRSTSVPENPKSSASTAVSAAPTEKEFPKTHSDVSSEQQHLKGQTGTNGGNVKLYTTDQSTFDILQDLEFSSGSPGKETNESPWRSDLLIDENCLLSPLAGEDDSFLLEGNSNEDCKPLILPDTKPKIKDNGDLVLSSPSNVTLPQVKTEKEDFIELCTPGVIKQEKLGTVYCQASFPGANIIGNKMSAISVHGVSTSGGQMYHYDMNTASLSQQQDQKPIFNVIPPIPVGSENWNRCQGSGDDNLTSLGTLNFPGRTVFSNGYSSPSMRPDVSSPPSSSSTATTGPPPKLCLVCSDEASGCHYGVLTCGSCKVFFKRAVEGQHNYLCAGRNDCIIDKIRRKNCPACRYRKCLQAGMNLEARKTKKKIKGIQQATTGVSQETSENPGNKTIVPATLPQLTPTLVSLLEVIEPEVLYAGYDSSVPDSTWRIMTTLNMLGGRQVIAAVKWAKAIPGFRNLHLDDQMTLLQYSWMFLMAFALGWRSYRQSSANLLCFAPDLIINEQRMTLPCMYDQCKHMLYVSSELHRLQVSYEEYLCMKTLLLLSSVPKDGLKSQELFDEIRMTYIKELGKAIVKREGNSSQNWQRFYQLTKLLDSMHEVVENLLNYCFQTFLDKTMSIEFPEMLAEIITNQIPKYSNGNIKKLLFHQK

CC(C)=CC1C(C(=O)OCN2C(=O)C3=C(CCCC3)C2=O)C1(C)C (centres undefined)
outcome [1]: inactive | outcome [2]: inactive | outcome [3]: inactive | Potency [4]: inactive | outcome [5]: inactive | Potency [6]: inactive | outcome [7]: inactive | Potency [8]: inactive | Potency [9]: 43.3 µM (active) | Potency [10]: inactive | Potency [11]: 27.3 µM (active) | Potency [12]: inactive | Potency [13]: 43.6 µM (active) | Potency [14]: inactive | activity change ([15]; at 70.3 µM (top of the series)): 7.43% (inactive) and -10.5% (inactive) | Potency [16]: inactive | Potency [17]: inactive

CC(C)(c1ccccc1)c1ccc(O)cc1
outcome [1]: inactive | outcome [2]: inactive | outcome [3]: inactive | Potency [4]: inactive | outcome [5]: inactive | Potency [6]: inactive | Potency [8]: inactive | Potency [9]: 21.7 µM (active) | Potency [10]: 60.6 µM (active) and 17.2 µM (active) | Potency [11]: 13.7 µM (active) | Potency [12]: 38.6 µM (active) and 49 µM (active) | Potency [16]: inactive

CN(C)c1ccccc1
outcome [1]: inactive | outcome [2]: inactive | outcome [3]: inactive | Potency [4]: inactive | outcome [5]: inactive | Potency [6]: inactive | Potency [18]: inactive | Potency [8]: inactive | Potency [9]: inactive | Potency [10]: inactive | Potency [11]: inactive | Potency [12]: inactive | Potency [16]: inactive

ClCc1ccccn1
outcome [1]: inactive | outcome [2]: inactive | outcome [19]: inactive | outcome [3]: inactive | Potency [4]: inactive | outcome [5]: inactive | Potency [18]: inactive | Potency [8]: inactive | Potency [9]: inactive | Potency [10]: inactive | Potency [11]: inactive | Potency [12]: inactive | Potency [16]: inactive

CCOP(=S)(OCC)OP(=S)(OCC)OCC
outcome [1]: inactive | outcome [2]: inactive | outcome [19]: inactive | outcome [3]: inactive | Potency [4]: inactive | outcome [5]: inactive | Potency [8]: inactive | Potency [9]: inactive | Potency [10]: inactive | Potency [11]: inactive | Potency [12]: inactive | Potency [13]: inactive | Potency [14]: inactive | activity change ([15]; at 70.3 µM (top of the series)): -0.0098% (inactive) | Potency [16]: inactive | Potency [17]: inactive

COc1ccc(O)c(C(C)(C)C)c1
outcome [1]: inactive | outcome [2]: inactive | outcome [19]: inactive | outcome [3]: inactive | Potency [4]: inactive | outcome [5]: inactive | Potency [6]: inactive | outcome [7]: inactive | Potency [8]: inactive | Potency [9]: inactive | Potency [10]: inactive | Potency [11]: inactive | Potency [12]: inactive | Potency [16]: inactive

CCC1(c2ccc(N)cc2)CCC(=O)NC1=O (centres undefined)
outcome [1]: inactive | outcome [2]: inactive | outcome [19]: inactive | outcome [3]: inactive | Potency [4]: inactive | outcome [5]: inactive | Potency [6]: inactive | Potency [8]: inactive | Potency [9]: inactive | Potency [10]: inactive | Potency [11]: inactive | Potency [12]: inactive | Potency [13]: inactive | Potency [14]: inactive | activity change ([15]; at 70.3 µM (top of the series)): -1.61% (inactive) and 2% (inactive) | Potency [16]: inactive | Potency [17]: inactive

C=C(C)C#N
outcome [1]: inactive | outcome [2]: inactive | outcome [19]: inactive | outcome [3]: inactive | Potency [4]: inactive | outcome [5]: inactive | Potency [6]: inactive | Potency [8]: inactive | Potency [9]: inactive | Potency [10]: inactive | Potency [11]: inactive | Potency [12]: inactive | Potency [16]: inactive

O=C1CCCO1
outcome [1]: inactive | outcome [2]: inactive | outcome [19]: inactive | outcome [3]: inactive | Potency [4]: inactive | outcome [5]: inactive | Potency [6]: inactive | Potency [18]: inactive | Potency [8]: inactive | Potency [9]: inactive | Potency [10]: inactive | Potency [11]: inactive | Potency [12]: inactive | Potency [13]: inactive | Potency [14]: inactive | activity change ([15]; at 70.3 µM (top of the series)): -2.47% (inactive) and -0.181% (inactive) | Potency [16]: inactive | Potency [17]: inactive

O=S(=O)(O)C(F)(F)C(F)(F)C(F)(F)C(F)(F)C(F)(F)C(F)(F)C(F)(F)C(F)(F)F
outcome [1]: inactive | outcome [2]: inactive | outcome [19]: inactive | outcome [3]: inactive | Potency [4]: inactive | outcome [5]: inactive | Potency [8]: inactive | Potency [9]: inactive and 54.5 µM (active) | Potency [10]: 61.1 µM (active) and 48.6 µM (active) | Potency [12]: inactive | Potency [16]: inactive

OCCOCCO
outcome [1]: inactive | outcome [2]: inactive | outcome [19]: inactive | outcome [3]: inactive | Potency [4]: inactive | outcome [5]: inactive | Potency [6]: inactive | Potency [18]: inactive | Potency [8]: inactive | Potency [9]: inactive | Potency [10]: inactive | Potency [11]: inactive | Potency [12]: inactive | Potency [16]: inactive

CCCCSP(=O)(SCCCC)SCCCC
outcome [1]: inactive | outcome [2]: inactive | outcome [3]: inactive | Potency [4]: inactive | outcome [5]: inactive | Potency [6]: inactive | Potency [8]: inactive | Potency [9]: 61.1 µM (active) | Potency [10]: inactive | Potency [11]: inactive | Potency [12]: inactive | Potency [16]: inactive

CC(C)Nc1ccc(Nc2ccccc2)cc1
outcome [1]: inactive | outcome [2]: inactive | outcome [3]: inactive | Potency [4]: inactive | outcome [5]: inactive | Potency [6]: inactive | Potency [8]: inactive | Potency [9]: 5.96 µM (active) and 17.2 µM (active) and 12.2 µM (active) | Potency [10]: 10.6 µM (active) and 12.1 µM (active) and 13.7 µM (active) | Potency [11]: 8.41 µM (active) and 15.3 µM (active) and 10.9 µM (active) | Potency [12]: 21.8 µM (active) and 49 µM (active) | Potency [16]: 68.3 µM (active) and 61.1 µM (active)

O=[N+]([O-])c1ccc(Cl)c([N+](=O)[O-])c1
outcome [1]: inactive | outcome [2]: inactive | outcome [19]: inactive | outcome [3]: inactive | Potency [4]: inactive | outcome [5]: inactive | Potency [6]: inactive | Potency [8]: 19.8 µM (active) | Potency [9]: 2.77 µM (active) and 1.72 µM (active) | Potency [10]: 1.75 µM (active) and 2.17 µM (active) | Potency [11]: 1.24 µM (active) and 1.93 µM (active) | Potency [12]: 11.1 µM (active) and 17.4 µM (active) | Potency [13]: 9.92 µM (active) and 19.5 µM (active) | activity change ([15]; at 70.3 µM (top of the series)): -11.5% (inactive) | activity change ([15]; at 95 µM (top of the series)): -10.5% (inactive) | Potency [16]: 15.6 µM (active) and 13.7 µM (active) | Potency [17]: 8.77 µM (active) and 8.63 µM (active)
